Statin myotox sup = suppressors of statin myotoxicity in C2C12 myotubes, primary screen, cell-based, single point, plate reader; 330,000 tested, 0.78% active; C2C12 myotubes + simvastatin, ATP luminescence, 48 h; scaled: DMSO 0, geranylgeraniol control 100; rescue of ATP level, % at 7.49 µM;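 active means mean ATP rescue above about 67%, or every replicate alone reaching that limit, limit read from the data, passing the limit was not always enough; inconclusive means no clear call, values can overlap the other calls; inactive means mean under the limit and some replicate under it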;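 further: myotubes were challenged with 10 µM simvastatin during compound exposure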
Wnt act = Wnt/beta-catenin pathway activators, primary screen, cell-based, plate reader, single point | Wnt/beta-catenin reporter cell assay, activator | activation, % at 9.35 µM | 300,000 tested, 1.2% active | AID 743398, 2014; in the data active means activation above about 30%, passing the limit was not always enough; inconclusive means no clear call, values can overlap the other calls
esBAF inh = Bmi1 luciferase reporter increase in mESCs, primary screen, esBAF inhibitor project, mouse ES cells, Bmi1 luciferase knock-in, single point; 24 h; 100% = twice the neutral-well signal; reporter increase, % at 12.5 µM; 350,000 tested, 2% active; AID 602393, 2012; in the data active means activation above about 40%; inconclusive means no clear call, values can overlap the other calls;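 further: a rise in the Bmi1 reporter signal indicates esBAF inhibition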
MITF TRPM1 HTS = activators of MITF-driven TRPM1 promoter reporter, primary screen, cell-based, SK-MEL-5, luciferase, single point. AID 588334, 2011. SK-MEL-5 TRPM1-promoter luciferase, 24 h; % of positive control, neutral wells = 0. activation, % at 12.5 µM. 300,000 tested, 0.75% active;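 active means mean activation of at least 80% with every replicate also reaching 80%; inconclusive means mean reaches 80% but some replicate falls short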
MITF TRPM1 inh = inhibitors of MITF-dependent TRPM1 promoter reporter, primary screen, cell-based, SK-MEL-5, single point, luciferase | 330,000 tested, 0.83% active | SK-MEL-5 TRPM1 promoter luciferase, 24 h | inhibition, % at 12.5 µM | AID 488899, 2010;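 active means mean inhibition across replicates of 60% or more, whatever share of single replicates reaches that level; inconclusive means some that reach 60%, reason not given; inactive means mean inhibition across replicates below 60%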
LMP1 NFkB inh = EBV LMP1-driven NF-kappaB luciferase reporter inhibitors, primary screen, cell-based, luminescence, single point; LMP1-induced NF-kappaB luciferase reporter cells; inhibition, % at 12.5 µM; 350,000 tested, 0.69% active; in the data active means inhibition above about 41%; inconclusive means no clear call, values can overlap the other calls
A number is an active result; . = inactive; ? = inconclusive; / = no result given; ! = not active in a repeat. Shown are actives, neighbours in structure and some others; about 4% of the full set was active somewhere.

SMILES	Statin myotox sup	Wnt act	esBAF inh	MITF TRPM1 HTS	MITF TRPM1 inh	LMP1 NFkB inh
Cc1ccc(S(=O)(=O)N2CCN(c3nccnc3C#N)CC2)cc1	.	.	.	.	.	.
NC1=CC(=O)C(=O)c2ccccc21	.	.	.	.	97	.
CCOC(=O)c1sc(=NC(=O)c2ccccc2)n(C)c1C	.	44	71	.	.	.
CC(=O)C1=C(C)Nc2ncnn2C1c1ccccc1OCc1ccccc1 (stereo not drawn)	114.3	.	.	.	.	.
COc1ccc(-c2cnnc(N/N=C/c3ccc(OC)c(OC)c3)n2)cc1	/	/	/	.	.	.
COc1ccc(NC(=O)N2C[C@H](O)COC[C@@H]3O[C@H](CC(=O)NCc4ccccc4OC)CC[C@H]32)cc1	.	/	.	/	/	/
CCOc1cc(OCC)cc(C(=O)N2CCC[C@H]2C(=O)N2CCC[C@H]2C(=O)NCc2ccncc2)c1	/	.	/	/	/	/
Cc1ccc(Nc2nc(-c3ccc(F)cc3)cs2)nc1	.	.	76.2	/	.	.
Cc1ccc(NC(=O)C(=O)NCC2OCCc3ccccc32)cc1 (stereo not drawn)	.	.	.	.	.	.
COC(=O)c1c(C)[nH]c(C(=O)COC(=O)CCNS(=O)(=O)c2cccc(C(F)(F)F)c2)c1C	.	.	.	.	.	.
O=C(CSc1ncn(-c2ccccc2)n1)Nc1ccc2c(c1)OCCO2	101	.	.	.	.	.
CCc1ccc(C(=O)Nc2nc(C)cs2)s1	.	?	.	.	.	.
COCC#Cc1ccc2c(c1)O[C@@H](CN(C)C(=O)C1CCC1)[C@@H](C)CN([C@H](C)CO)S2(=O)=O	.	/	.	/	/	/
Cc1cccc(C)c1NC(=O)COC(=O)c1ccccc1Nc1ccccc1	.	.	.	.	.	.
COc1ccc(S(=O)(=O)Nc2ccc3c(c2)C(=O)N([C@@H](C)CO)C[C@@H](C)[C@@H](CN(C)C(=O)c2ccccc2)OCCCC[C@H](C)O3)cc1	.	/	.	/	/	/
O=C(Nc1cccc(Cl)c1)NC1CCCCC1	/	/	/	/	.	.
CCNC(=O)/C(=C/c1ccc2c(c1)OCO2)NC(=O)c1ccc(Br)cc1	79	.	.	/	.	.
COCCNC(=O)c1ccc2c3n(nc2c1)-c1ccc(C)cc1CO3	.	43	80	?	.	.
Cc1cccc(NC(=O)CN(C)C(=O)Cc2ccc(-c3ccccc3)cc2)c1C	.	.	.	/	/	.
C(=N\n1cnnc1)/c1cccc(OCCOc2ccccc2)c1	.	/	.	.	.	.
CCN1CCN(c2cc(C)c3cc(NC(=O)c4cc(OC)cc(OC)c4)ccc3n2)CC1	.	32	.	.	.	.
Cc1occc1C(=O)N/N=C/c1ccccc1[N+](=O)[O-]	/	44	/	/	.	.
Cc1ccc(S(=O)(=O)c2ccc([N+](=O)[O-])cn2)cc1	.	.	.	.	91	60
COc1ccc(CCNC(=O)c2ccc(-c3ccc([N+](=O)[O-])cc3Cl)o2)cc1OC	/	.	/	.	.	.
Cn1c2ccccc2c2cc(/C=N/NC(=O)c3cc(O)cc(O)c3)ccc21	.	.	.	.	.	.
SMILES	Statin myotox sup	Wnt act	esBAF inh	MITF TRPM1 HTS	MITF TRPM1 inh	LMP1 NFkB inh
CCCC(=O)NC(c1cccc([N+](=O)[O-])c1)c1ccc2cccnc2c1O (stereo not drawn)	.	.	.	/	/	68
COc1cc(CCCN2C(N)=NC[C@@H]2c2ccccc2)cc(OC)c1OC	.	.	.	.	.	.
Cc1cccn2c(=O)c3cc(C(=O)N4CCCCC4)sc3nc12	.	.	47	.	.	.
Nc1sc(-c2ccccc2)cc1C(=O)N/N=C/c1ccc(Cl)cc1	/	.	/	/	.	.
Cc1ccc(/C=N/NC(=O)c2ccco2)s1	.	44.7	.	.	.	.
O=c1cc(CNc2cc(Cl)ccc2Cl)nc2sccn12	/	/	/	.	.	.
CN(C)CCCN1c2ccccc2Sc2ccc3ccccc3c21	/	.	/	/	.	.
O=C(NCC1CCCCC1)C1(CC2CC(c3cccc(Br)c3)=NO2)CCNCC1 (stereo not drawn)	.	.	.	.	65.1	.
O=C(NC(=S)NNC(=O)c1cc2ccccc2cc1O)c1ccco1	/	.	/	.	.	.
Nc1nc2ccccc2n1/N=C/c1ccc(-c2ccccc2)o1	.	53	?	/	.	.
Clc1ccc2nc(-c3ccc4c(c3)OCO4)cn2c1	.	.	.	.	.	60
O=C(N/N=C/c1ccc(O)cc1O)c1ccc(CN2C(=O)c3cccc4cccc2c34)cc1	/	.	/	.	.	50.2
O=C(CN1CCCCC1)NC(=O)NC1CCCC1	/	.	/	.	.	.
COC(=O)N/N=C/c1cc(Br)ccc1O	.	.	.	.	.	.
COc1cc(C2C(C#N)=C(N)Oc3c2oc(CO)cc3=O)cc(OC)c1OC (stereo not drawn)	.	.	.	/	.	.
COc1ccc(OC(=O)N2C/C(=C/c3ccccc3)C(=O)/C(=C\c3ccccc3)C2)cc1	.	.	.	.	86	.
O=c1c2ccccc2oc2c1ccc1ccccc12	.	/	72	90	.	.
Cc1cc(C)nc(Nc2ccc(O)cc2)n1	.	.	.	.	.	.
O=C(c1ccco1)N1CCN(C(=O)c2ccc(Cn3cc(Br)cn3)o2)CC1	.	.	.	.	.	.
Cc1onc(-c2ccccc2Cl)c1C(=O)N1CCCCC1	.	.	.	.	.	.
COc1ccc(Br)cc1/C=C/C(=O)c1ccc(NC(C)=O)cc1	/	.	/	.	82	.
C/C(=N\Nc1ccc(C(=O)O)cc1)c1ccc(Cl)s1	.	?	67.0	/	/	.
O=C(CSCc1ccccc1)Nc1ccc2c(c1)OCO2	.	/	.	.	.	.
CCOC(=O)C1=C(CCl)NC(=O)NC1c1ccc2c(c1)OCO2 (stereo not drawn)	.	.	.	.	69	.
CCOc1ccc(C2C(C(=O)c3ccco3)=C(O)C(=O)N2CCCn2ccnc2)cc1 (stereo not drawn)	.	.	53.8	.	.	.
Cc1cccc(-n2c(O)c(C=Nc3c(C)n(C)n(-c4ccccc4)c3=O)c3ccccc3c2=O)n1	.	.	.	.	.	58!
CCOC(=O)/C(=N/Nc1ccc(Cl)cc1)Sc1nnnn1-c1ccc(C)cc1	/	.	/	.	.	.
COc1ccc(C(=O)N=c2nc3ccccn3s2)cc1	/	.	/	.	.	64
C=CCN1C(=O)S/C(=C\c2ccc3c(c2)n(C)c(=O)n3C)C1=O	.	.	.	.	.	.
Cc1cc(C)nc(SCc2cc(=O)c(OC(=O)c3cc([N+](=O)[O-])ccc3Cl)co2)n1	/	/	/	.	.	.
